For 20 compounds, growth inhibition, inhibition and outcome results are on record in PubChem BioAssay.

In general, inhibition refers to the relative decrease from the control value, in per cent.

A short description of test [1]: antimalarial activity against Dd2 strain (AID 2302;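 active = growth inhibition above 50% at the single 2 µM test dose, taken to imply half-maximal potency below 2 µM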;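 note: 0% = DMSO untreated growth and 100% = chloroquine plus artemisinin killed control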). The following applies: P. falciparum Dd2 in RBCs, LDH growth readout, 72 h; at 2 µM; stronger effect = higher value.
Test [2] in a line: HepG2 cytotoxicity, primary screen, cytotoxicity control for P. falciparum antimalarial project, cell-based, ATP luminescence (AID 2303;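 active = inhibition above 50%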;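 note: 0% = DMSO wells and 100% = digitonin-killed cells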). The following applies: HepG2 viability, 24-48 h, at 10 µM, stronger effect = higher value.
In test [3] the target is L-lactate dehydrogenase (Plasmodium falciparum (isolate CDC / Honduras)) (UniProt Q27743). Description: PfLDH activity inhibition – cell lysate, 3D7 strain, counter-screen for P. falciparum growth inhibition project (AID 2304).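 Note: 0% = vehicle and 100% = reference inhibitor.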 The following applies: P. falciparum 3D7 crude extract, LDH APAD/NBT absorbance; at 2 µM; stronger effect = higher value.
Test [4] in a line: inhibition of 3D7 malaria parasite growth – strain 3D7 (AID 2306).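 Note: 0% = DMSO wells and 100% = chloroquine plus artemisinin control wells.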 The conditions noted are these: P. falciparum 3D7 erythrocytic growth, LDH absorbance, 72 h; at 2 µM; stronger effect = higher value.
Test [5] has as its target Calcium-dependent protein kinase 1 (Plasmodium falciparum (isolate 3D7)) (UniProt P62344). Nature of the test: PfCDPK1 kinase inhibitors, biochemical, TCAMS library (AID 1159585; cut-off not given, nearly all actives have IC50 up to about 0.98 µM;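 note: inhibitors leave more ATP so luminescence rises with inhibition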). The following applies: recombinant PfCDPK1, Kinase-Glo ATP depletion luminescence.
In test [6] the target is Plasmodium falciparum protein kinase 6 (PK6, PF3D7_1337100) (UniProt Q8IDW1). Description: PfPK6 kinase inhibitors, biochemical, TCAMS library (AID 1159586). The following applies: recombinant PfPK6, Kinase-Glo ATP depletion luminescence. (Kinase-Glo reads ATP consumption through a luciferase reaction.)
Test [7] addresses Protein kinase 7 (PK7), Plasmodium falciparum 3D7 (PF3D7_0213400) (UniProt Q7YTF7). Nature of the test: inhibition of Plasmodium PK7 catalytic activity – biochemical, TCAMS antimalarial set, Kinase-Glo luminescence (AID 1159587). The following applies: recombinant PfPK7, Kinase-Glo ATP depletion luminescence.
Test [8] concerns the target Calcium-dependent protein kinase 4 (Plasmodium falciparum (isolate 3D7)) (UniProt Q8IBS5). Description: PfCDPK4 kinase inhibitors, biochemical, TCAMS library (AID 1159588; cut-off not given, nearly all actives have IC50 up to about 0.91 µM). The following applies: recombinant PfCDPK4, Kinase-Glo ATP depletion luminescence.

A number with no mark means an inactive call. For some of these results: Results with a measured potency or affinity are listed apart. Calls of active or inactive are those of the source. Unless noted, the rule behind the calls is not given here.

Sequence of Calcium-dependent protein kinase 4 (Plasmodium falciparum (isolate 3D7)) (Q8IBS5 whole entry, looked up): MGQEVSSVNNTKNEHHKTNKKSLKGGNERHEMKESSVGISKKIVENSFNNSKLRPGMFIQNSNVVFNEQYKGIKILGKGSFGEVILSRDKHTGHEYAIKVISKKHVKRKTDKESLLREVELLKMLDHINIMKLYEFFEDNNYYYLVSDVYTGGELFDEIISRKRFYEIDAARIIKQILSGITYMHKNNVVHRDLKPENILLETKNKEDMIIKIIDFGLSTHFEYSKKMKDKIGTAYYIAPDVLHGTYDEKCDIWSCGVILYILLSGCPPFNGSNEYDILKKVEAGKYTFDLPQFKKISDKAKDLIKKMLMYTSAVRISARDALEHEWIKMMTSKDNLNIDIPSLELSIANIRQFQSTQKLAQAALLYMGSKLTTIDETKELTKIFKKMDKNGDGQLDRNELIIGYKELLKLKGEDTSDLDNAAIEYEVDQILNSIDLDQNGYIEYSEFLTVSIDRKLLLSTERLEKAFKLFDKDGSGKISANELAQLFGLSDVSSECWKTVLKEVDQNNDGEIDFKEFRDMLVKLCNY
Sequence of L-lactate dehydrogenase (Plasmodium falciparum (isolate CDC / Honduras)) (Q27743 whole entry, looked up): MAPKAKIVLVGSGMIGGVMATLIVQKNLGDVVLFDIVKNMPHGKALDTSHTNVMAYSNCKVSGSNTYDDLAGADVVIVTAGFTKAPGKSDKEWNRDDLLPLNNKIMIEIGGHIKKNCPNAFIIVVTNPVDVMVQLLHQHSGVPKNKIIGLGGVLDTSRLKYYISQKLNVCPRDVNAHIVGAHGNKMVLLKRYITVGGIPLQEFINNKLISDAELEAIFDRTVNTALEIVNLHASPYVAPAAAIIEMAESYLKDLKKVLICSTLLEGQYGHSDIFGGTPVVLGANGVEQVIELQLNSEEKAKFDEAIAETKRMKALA
Sequence of Plasmodium falciparum protein kinase 6 (PK6, PF3D7_1337100) (Q8IDW1 1-305): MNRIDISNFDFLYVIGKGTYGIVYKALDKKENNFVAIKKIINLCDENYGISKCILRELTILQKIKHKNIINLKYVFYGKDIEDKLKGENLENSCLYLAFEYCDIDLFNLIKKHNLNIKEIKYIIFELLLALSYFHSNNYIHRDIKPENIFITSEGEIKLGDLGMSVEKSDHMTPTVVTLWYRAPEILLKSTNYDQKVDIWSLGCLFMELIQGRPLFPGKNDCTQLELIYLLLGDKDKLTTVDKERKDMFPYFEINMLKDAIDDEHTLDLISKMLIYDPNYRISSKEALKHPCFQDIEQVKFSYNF
Sequence of Calcium-dependent protein kinase 1 (Plasmodium falciparum (isolate 3D7)) (P62344 whole entry, looked up): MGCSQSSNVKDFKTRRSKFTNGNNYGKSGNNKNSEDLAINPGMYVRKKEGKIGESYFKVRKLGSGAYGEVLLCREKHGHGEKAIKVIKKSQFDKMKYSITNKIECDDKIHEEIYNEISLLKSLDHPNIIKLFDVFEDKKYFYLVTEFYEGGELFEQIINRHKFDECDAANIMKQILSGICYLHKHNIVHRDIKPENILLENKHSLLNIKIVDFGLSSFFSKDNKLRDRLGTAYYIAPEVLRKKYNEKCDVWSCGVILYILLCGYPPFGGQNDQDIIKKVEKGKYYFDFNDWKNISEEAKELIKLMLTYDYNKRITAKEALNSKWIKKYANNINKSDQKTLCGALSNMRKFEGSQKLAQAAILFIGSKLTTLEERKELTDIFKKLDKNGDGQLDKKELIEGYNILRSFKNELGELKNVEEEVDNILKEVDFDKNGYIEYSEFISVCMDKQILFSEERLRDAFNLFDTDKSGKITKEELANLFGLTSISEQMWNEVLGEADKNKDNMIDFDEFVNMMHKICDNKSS
Sequence of Protein kinase 7 (PK7), Plasmodium falciparum 3D7 (PF3D7_0213400) (Q7YTF7 1-343): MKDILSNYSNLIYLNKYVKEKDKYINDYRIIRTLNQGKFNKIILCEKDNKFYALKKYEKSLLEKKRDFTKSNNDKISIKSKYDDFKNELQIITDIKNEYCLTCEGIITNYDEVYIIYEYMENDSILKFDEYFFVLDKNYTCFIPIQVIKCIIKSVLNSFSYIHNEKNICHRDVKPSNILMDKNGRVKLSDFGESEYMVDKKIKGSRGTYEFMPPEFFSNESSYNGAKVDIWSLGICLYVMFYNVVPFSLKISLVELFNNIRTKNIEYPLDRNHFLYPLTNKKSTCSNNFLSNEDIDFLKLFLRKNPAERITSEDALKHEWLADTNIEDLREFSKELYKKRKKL

`CNC(=O)c1cnc(Nc2ccc(OCC(O)CN(C)C)cc2)nc1Nc1cccc([N+](=O)[O-])c1` (stereo not given): the growth inhibition in test [1] is 94% (active); in test [4], 100% (active). Besides, the inhibition in test [2] is 52% (active); in test [3], -1%. Besides, the result in test [5], in test [6], in test [7] and in test [8] was inactive.
As for `CCc1c(C)nc(-n2nc(C)cc2NC(=O)CC(c2ccccc2)c2ccccc2)[nH]c1=O`, the growth inhibition in test [1] is 98% (active); in test [4], 97% (active). The inhibition in test [2] is 41%; in test [3] it was -3%. Besides, the result in test [5], in test [6], in test [7] and in test [8] was inactive.
As for `CCCNC(=O)C1CCN(C(c2ccc(Cl)cc2)c2ccc(Cl)cc2)CC1`, the growth inhibition in test [1] is 96% (active); in test [4], 98% (active). Besides, the inhibition is 7% in test [2] and 4% in test [3]. Also, the outcome in test [5], in test [6], in test [7] and in test [8] was inactive.
With `COc1ccc(C2C(C(=O)Nc3cc(C)ccc3OC)c3ccccc3C(=O)N2C)cc1` (stereo not given), the growth inhibition in test [1] was 3%; in test [4], 86% (active). Besides, the inhibition in test [2] is 3%; in test [3] it was 1%. For the same compound, the outcome in test [5], in test [6], in test [7] and in test [8] was inactive.
For the compound `CCCC(=O)Nc1ccc(Cl)c(NC(=O)COc2cc(C)ccc2C(C)C)c1`, the results for the growth inhibition in test [1] and in test [4] were 67% (active) and 87% (active), respectively. Also, the results for the inhibition in test [2] and in test [3] were 2% and 0%, respectively. The result in test [5], in test [6], in test [7] and in test [8] was inactive.
On to `CN(C)CCNC(=O)c1cccc(-c2cnc3ccc(NCc4ccc(Cl)c(Cl)c4)nn23)c1`, for which the growth inhibition in test [1] was 53% (active); in test [4], 100% (active). Besides, the inhibition in test [2] is 31%; in test [3] it was -2%. Further, the outcome in test [5], in test [6], in test [7] and in test [8] was inactive.
On to `CC(C)COc1ccc(Cl)cc1Nc1nc(-c2nc3ccccc3[nH]2)cs1`, for which the growth inhibition in test [1] was 29%; in test [4], 96% (active). For the same compound, the inhibition is 2% in test [2] and 0% in test [3]. The outcome in test [5], in test [6], in test [7] and in test [8] was inactive.
With `COc1ccc(C2CCC(NCCCCNC(=O)c3ccc(NC(=O)c4ccc(Cl)cc4)cc3)CC2)cc1` (stereo not given), the growth inhibition in test [1] was 7%; in test [4] it was 99% (active). Moreover, the inhibition was 23% in test [2] and -6% in test [3]. For the same compound, the outcome in test [5], in test [6], in test [7] and in test [8] was inactive.
For `OC1CCCN(Cc2cccc(-c3ccc(-c4nc5ccc(F)cc5[nH]4)cc3)c2)C1` (stereo not given), the growth inhibition in test [1] was 42%; in test [4], 101% (active). Also, the figures for the inhibition in test [2] and in test [3] were 16% and -4%, respectively. Besides, the result in test [5], in test [6], in test [7] and in test [8] was inactive.
On to `Cc1cc(-c2nc3cncc(-c4cccc(CN5CCCC5Cc5cccnc5)c4)c3n2C)nn1C` (stereo not given), for which the growth inhibition in test [1] was 73% (active); in test [4], 83% (active). Further, the inhibition was -7% in test [2] and -1% in test [3]. For the same compound, the outcome in test [5], in test [6], in test [7] and in test [8] was inactive.
Regarding `COCCNCc1cccc(C#Cc2cc3ncnc(Nc4ccc(OCc5cccc(F)c5)c(Cl)c4)c3s2)n1`, the results for the growth inhibition in test [1] and in test [4] were 52% (active) and 99% (active), respectively. In addition, the results for the inhibition in test [2] and in test [3] were 35% and -4%, respectively. Moreover, the result in test [5], in test [6], in test [7] and in test [8] was inactive.
`c1ccc2c(c1)CN(CC1CCOCC1)CC1(CCN(Cc3c[nH]c4cnccc34)CC1)O2`: the results for the growth inhibition in test [1] and in test [4] were 7% and 99% (active), respectively. In addition, the values for the inhibition in test [2] and in test [3] were 21% and -3%, respectively. Besides, the result in test [5], in test [6], in test [7] and in test [8] was inactive.
`O=C(/C=C/c1ccc(F)cc1)NC1CCC(CCN2CCc3ccc(-n4cccn4)cc3CC2)CC1` (stereo not given): the growth inhibition in test [1] is 16%; in test [4] it was 89% (active). The inhibition in test [2] was 23%; in test [3], 3%. For the same compound, the result in test [5], in test [6], in test [7] and in test [8] was inactive.
Take `COc1cc(NCCCCNc2ccc(Cl)c(Cl)c2)nc2ccccc12`: the growth inhibition is 68% (active) in test [1] and 100% (active) in test [4]. Also, the figures for the inhibition in test [2] and in test [3] were 22% and 2%, respectively. Besides, the result in test [5], in test [6], in test [7] and in test [8] was inactive.
As for `O=S(=O)(Nc1cc2c(cc1O)CCN(C1CCC1)CC2)c1ccc(-c2ccc(F)cc2)cc1`, the growth inhibition in test [1] is 99% (active); in test [4], 101% (active). The inhibition is 16% in test [2] and -1% in test [3]. In addition, the result in test [5], in test [6], in test [7] and in test [8] was inactive.
Turning to `Cn1cc(CN2CCC(OC(c3ccccc3)c3ccc(Cl)cc3)CC2)cn1` (stereo not given), the growth inhibition in test [1] is 61% (active); in test [4], 94% (active). For the same compound, the inhibition is 39% in test [2] and 5% in test [3]. The outcome in test [5], in test [6], in test [7] and in test [8] was inactive.
`Nc1ccc2nc(C=Cc3ccc(Cl)cc3)[nH]c2c1`: the figures for the growth inhibition in test [1] and in test [4] were 83% (active) and 91% (active), respectively. Further, the inhibition in test [2] was 19%; in test [3], 1%. Moreover, the result in test [5], in test [6], in test [7] and in test [8] was inactive.
On to `CN(C)CCNCc1cccc(-c2ccc3c(Nc4cc(O)c(Cl)cc4F)ccnc3c2)c1`, for which the growth inhibition in test [1] was 59% (active); in test [4] it was 99% (active). In addition, the inhibition in test [2] is 6%; in test [3] it was 3%. In addition, the outcome in test [5], in test [6], in test [7] and in test [8] was inactive.
As for `c1cc2c3c(cccc3c1)NC(CCCCCCCCC1=Nc3cccc4cccc(c34)N1)=N2`, the growth inhibition is 6% in test [1] and 93% (active) in test [4]. Moreover, the inhibition in test [2] was 14%; in test [3], 0%. Moreover, the result in test [5], in test [6], in test [7] and in test [8] was inactive.
Regarding `O=C(Nc1ccsc1)Nc1cccc(-c2cccc(-c3nc4ccc(C(F)(F)F)cc4[nH]3)c2)c1`, the growth inhibition in test [1] was 101% (active); in test [4] it was 102% (active). In addition, the values for the inhibition in test [2] and in test [3] were 76% (active) and -7%, respectively. The result in test [5], in test [6], in test [7] and in test [8] was inactive.
